These results are taken from PubChem BioAssay AID1851 (National Center for Advancing Translational Sciences (NCATS), 2009).

Out of some 16,000 compounds screened, about 5,700 (36%) were called active. Another 24% or so got no clear call; they are omitted. The list shows a part of the results. A number with no mark means an inactive call. The call rests on the fitted dose curve; in most records, active means well fitted curve in the direction sought with a large enough effect; inconclusive means small, poorly fitted or top-dose-only effect, or effect the other way; inactive means no such curve, though single readings can be large or run the other way.
On the % scale 0 is the no-effect control and ±100 the full control effect.

Sequence of Cytochrome P450 1A2 (Homo sapiens) (P05177 whole entry, looked up): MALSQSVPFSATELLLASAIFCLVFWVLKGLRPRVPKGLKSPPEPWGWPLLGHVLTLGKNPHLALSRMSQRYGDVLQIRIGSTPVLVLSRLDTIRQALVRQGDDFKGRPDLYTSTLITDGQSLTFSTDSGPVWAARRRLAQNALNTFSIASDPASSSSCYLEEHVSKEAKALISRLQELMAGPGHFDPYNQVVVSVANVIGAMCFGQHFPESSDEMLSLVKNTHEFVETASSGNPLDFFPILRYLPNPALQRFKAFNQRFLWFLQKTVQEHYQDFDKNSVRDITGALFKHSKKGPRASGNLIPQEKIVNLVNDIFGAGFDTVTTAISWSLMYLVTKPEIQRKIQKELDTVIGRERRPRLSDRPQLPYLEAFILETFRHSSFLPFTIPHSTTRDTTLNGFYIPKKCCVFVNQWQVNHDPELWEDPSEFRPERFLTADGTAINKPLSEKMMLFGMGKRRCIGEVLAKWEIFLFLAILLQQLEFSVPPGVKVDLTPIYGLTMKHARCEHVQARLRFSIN

The test addresses Cytochrome P450 1A2 (Homo sapiens) (UniProt P05177). Description: Cytochrome panel assay with activity outcomes. Particulars: recombinant CYP, pro-luciferin dealkylation, luminescence, p450-cyp1a2; series mostly up to 57.1 µM.
For the molecule `CN(Cc1ccco1)c1ncncc1-c1ccoc1`, the AC50 was 15.8 µM (active).
Regarding `CCCCCC(=O)Nc1cccc(-c2nc3ncccc3o2)c1`, the AC50 was 2 µM (active).
On the same count and under the same terms, next, `Cc1cccc(NS(=O)(=O)c2c(C)n[nH]c2C)c1`: “inactive”.
`COc1ccc(NC(=O)NCc2cccn2C)c(OC)c1`: the AC50 is 15.8 µM (active).
The same measure, in the same setting: next, `Cc1ccc(S(=O)(=O)N2CCCC(C(=O)NCCCN3CCCCC3C)C2)cc1` (configuration not stated): “inactive”.
For `CCOC(=O)c1cc(CC)sc1NC(=O)C(c1ccccc1)c1ccccc1`, the AC50 entry was “inactive”.
The same measure, in the same setting: then `Cn1c(=NC(=O)CCl)sc2ccccc21`, with 2.24 µM (active).
Regarding `C[N+](C)(C)CCCCCC[N+](C)(C)C`, the AC50 entry is “inactive”.
The same measure, in the same setting: then `CN(C)C(=O)CSC1c2ccccc2C(=O)N1c1ccccc1` (configuration not stated), with 12.6 µM (active).
Regarding `COc1ccc(C[C@@H]2C(=O)N[C@H](C)C(=O)N(C)[C@@H]3Cc4ccc(cc4)Oc4cc(ccc4O)C[C@H](C(=O)N[C@@H](C)C(=O)N[C@H](C)C(=O)N2C)N(C)C3=O)cc1`, the activity, negative = inhibition was -16.4% [at 11.4 µM].
As for `O=S(=O)(c1ccccc1)N1CCC[C@@]2(CCN(Cc3nccs3)C2)C1`, the AC50 is 15.8 µM (active).
Same read-out and setting: next, `COC(=O)Cn1cc(/C=N/NC(=O)c2ccc(C#N)cc2F)c2ccccc21`: 3.55 µM (active); `COc1cccc(-c2cc(C(F)(F)F)n3ncc(S(=O)(=O)c4ccccc4)c3n2)c1`: “inactive”; `Cc1ncc(CO)c(CO)c1O`: “inactive”.
On the same count and under the same terms, then `CCOC(=O)C(CC)(CC)C(=O)/C=C/c1ccc(Br)cc1`, with 2.51 µM (active); and `Cc1ccc(S(=O)(=O)N[C@H](C(=O)N2CCC(C(=O)NCC(=O)O)CC2)C(C)C)cc1`, with “inactive”; and `C[C@@H](C[N+](C)(C)C)OC(N)=O`, with “inactive”.
In the case of `O=C(NC(=S)Nc1cccc(Cl)c1N1CCCCC1)c1cccs1`, the AC50 was 10 µM (active).
Still for that read-out and setting: next, `COc1ccc(CNC(=O)C(c2ccc(C)cc2)N(Cc2cccs2)C(=O)c2ccc3c(c2)OCCO3)cc1` (configuration not stated): “inactive”; `CN1CCN(c2ncc3nc(-c4ccc(Cl)cc4)c(=O)n(Cc4cccs4)c3n2)CC1`: 10 µM (active); `O=C(O)CCCc1ccc2ccc3ccccc3c2c1`: 2 µM (active).
Still for that read-out and setting: next, `CC(C)(C)NC[C@H](O)COc1cccc2[nH]c(=O)[nH]c12`: “inactive”.
The same measure, in the same setting: then `COCCn1c(=O)c(-c2ccc(OC)cc2)nc2cnc(OC)nc21`, with 3.16 µM (active).
With `O=C(CCn1nc(-c2ccc(Cl)cc2)ccc1=O)N1CCOCC1`, the AC50 result is “inactive”.
On the same count and under the same terms, then `O=C(Nc1cccc(F)c1)/C(=C\c1ccco1)NC(=O)c1cccs1`, with 4.47 µM (active); and `COC(=O)[C@@]1(Cc2ccc(F)cc2)[C@H]2c3cc(C(=O)N4CCCC4)n(Cc4ccc(Cl)c(C(F)(F)F)c4)c3C[C@H]2CN1C(=O)c1ccccc1`, with “inactive”; and `Cc1ccc2nc(NC(=O)COC(=O)CSc3nc(C)cc(C)n3)sc2c1`, with 0.891 µM (active).
With `Cc1nnc(NC(=O)CCC(=O)NCc2cccs2)s1`, the AC50 result was “inactive”.
In the case of `COc1ccccc1CNc1ncnc2ccc(-c3ccccc3C#N)cc12`, the AC50 is 1.26 µM (active).
Turning to `COC(=O)c1cccc(NC(=O)Nc2ccc(Cl)c(Cl)c2)c1`, the AC50 is 8.91 µM (active).
For `Cc1ccc(S(=O)(=O)N2CCN(S(C)(=O)=O)C2)cc1`, the AC50 result is “inactive”.
On the same count and under the same terms, next, `Cc1cc(NC(=O)CCCC(=O)OCC(F)(F)C(F)F)cc(C)c1C(=O)O`: “inactive”.
Still for that read-out and setting: next, `CC(=O)NCCNc1ncnc2ccc(-c3c(C)noc3C)cc12`: 15.8 µM (active); `FC(F)(F)c1cc(CN2CCCC3(CCNCC3)C2)cc(C(F)(F)F)c1`: “inactive”.
Turning to `COc1ccc2c(c1)C(=NN)c1cc(OC)ccc1-2`, the AC50 is 0.112 µM (active).
Still for that read-out and setting: then `COC(=O)N1CCC[C@@]2(CCN(C(=O)Nc3ccc(OC)cc3)C2)C1`, with “inactive”; and `COc1ccc(N2CCC(CNC(=O)Nc3ccc(OC)cc3OC)C2)cc1` (configuration not stated), with 12.6 µM (active).
Consider `Cc1cc(NC(=O)c2ccc(S(=O)(=O)N(C)C)cc2)n(-c2ccccn2)n1`, for which the AC50 result was “inactive”.
Same read-out and setting: then `CCn1cc(C(=O)O)c(=O)c2cc(F)c(N3CCN[C@@H](C)C3)c(F)c21`, with “inactive”; and `Cc1ccc(OC(=O)c2cccc(C(=O)Oc3ccc(C)cc3)n2)cc1`, with “inactive”.
The same measure, in the same setting: next, `COc1ccc(OC)c(NC(=O)Cn2cccc2)c1`: 6.31 µM (active); `O=C(O)c1nn(-c2ccccc2)ccc1=O`: “inactive”; `O=C1C2CCCN2c2ccc(S(=O)(=O)N3CCOCC3)cc2N1Cc1cccc(C(F)(F)F)c1` (configuration not stated): “inactive”.
On the same count and under the same terms, next, `COc1ccc(NC(=O)Cn2cccc2)c(OC)c1`: 5.01 µM (active).
For the molecule `NC(N)=N/N=C\c1ccc(C2CCNCC2)cc1`, the activity, negative = inhibition was -12% [at 2.29 µM].
For `O=C(Nc1cccc(-c2nc3ncccc3o2)c1)c1sc2ccccc2c1Cl`, the AC50 is 0.708 µM (active).
On the same count and under the same terms, next, `CCCCn1c(NCc2ccccc2NS(=O)(=O)c2ccc(C)cc2)nc2ccccc21`: “inactive”.
On the same count and under the same terms, next, `COc1cccc(C(=O)Nc2ccc(-c3nnc(-c4ccco4)o3)cc2)c1`: “inactive”; `O=C(CSc1ccc(Cl)cc1)Nc1cccc(-c2nc3ncccc3o2)c1`: 8.91 µM (active).
Still for that read-out and setting: then `Cc1ccc(-n2nnnc2SCC(=O)NNC(=O)c2ccco2)c(C)c1`, with “inactive”; and `Cc1nc2c(C)cccn2c1/C(O)=C1\C(=O)C(=O)N(CCN2CCOCC2)C1c1cccs1` (configuration not stated), with “inactive”.
`Cc1ccccc1S(=O)(=O)O[C@@H]1NS(=O)(=O)c2ccccc21`: the activity, negative = inhibition is 13.5% [at 2.29 µM].
Same read-out and setting: then `COc1ccc(O[C@H]2C=C[C@@H](c3ccccc3)O[C@@H]2CON=C(C)C)cc1`, with -2.27% [at 11.4 µM].
For `Cc1nc2c(OCc3ccccc3)cccn2c1CC#N`, the AC50 was 0.398 µM (active).
Same read-out and setting: next, `CCOC(=O)C(C)n1cnc2c(oc3ccccc32)c1=O` (configuration not stated): 5.62 µM (active).
On to `C[N+]1(CCC[N+]2(C)C[C@H]3[C@H](C2)[C@H]2C=C[C@@H]3CC2)CCOCC1` (some centres not stated), for which the activity, negative = inhibition is -11% [at 11.4 µM].
As for `O=C(OC1CCN(c2ncc(C(F)(F)F)cc2Cl)CC1)c1ccccc1`, the AC50 result is “inactive”.
As to `COc1ccc(COC(=O)N/N=C2/C[C@@H](O)[C@@H](O)[C@@H]3[C@@H]4C(=O)N(c5cccc(Oc6ccccc6)c5)C(=O)[C@H]4CC[C@@H]23)cc1`, the activity, negative = inhibition is -36.2% [at 11.4 µM].
Consider `O=C(O)c1cc2c(cc1S(=O)(=O)O)[C@H]1[C@@H]([C@H]3[C@H]2[C@@]2(Cl)C(Cl)=C(Cl)[C@]3(Cl)C2(Cl)Cl)[C@]2(Cl)C(Cl)=C(Cl)[C@@]1(Cl)C2(Cl)Cl`, for which the activity, negative = inhibition was -14.5% [at 11.4 µM].
Consider `N#Cc1c(Cl)cccc1-n1ccnc1`, for which the AC50 is 1 µM (active).
For the molecule `CC(=O)N(C[C@@H](C)C(=O)O)c1c(I)cc(I)c(N)c1I`, the AC50 result is “inactive”.
On the same count and under the same terms, next, `Cc1nc(-c2c(C(F)(F)F)noc2-c2ccc(O)cc2O)cs1`: 12.6 µM (active).
Still for that read-out and setting: next, `CCCCC(=O)Nc1sc2c(c1C(=O)OCC)CCC(C=O)=C2Cl`: 2.51 µM (active); `CCOc1nc(NCCc2ccc(OC)c(OC)c2)nc(NC(C)(C)CO)n1`: 5.01 µM (active).
Still for that read-out and setting: next, `CC(=O)c1c(C)nc(-c2ccccc2)n1O`: 15.8 µM (active); `CCC(=O)Nc1ccc(C(=O)NNC(=O)c2cccs2)cc1`: “inactive”.
Consider `CC(C)=CCC/C(C)=C/CO/N=C1/C[C@@H](O)[C@@H](O)[C@@H]2[C@H]3C(=O)N(c4ccc(F)cc4F)C(=O)[C@@H]3CC[C@@H]12`, for which the activity, negative = inhibition is 8.54% [at 11.4 µM].
`C[C@@H]1CC[C@@H]2C(=O)N3[C@@H](CC[C@@H](C)[C@@H]3c3ccc(-c4ccco4)cc3)C(=O)N2[C@H]1c1ccc(-c2ccco2)cc1`: the activity, negative = inhibition was -4.34% [at 11.4 µM].
Still for that read-out and setting: then `CC(C)=CCc1c2c(c3occ(-c4ccc(O)c(O)c4)c(=O)c3c1O)C=CC(C)(C)O2`, with -3.01% [at 2.29 µM]; and `COc1ccc(C[C@H](N)C(=O)N[C@@H]2[C@H](O)[C@H](n3cnc4c(N(C)C)ncnc43)O[C@@H]2CO)cc1`, with -12% [at 25.6 µM].
For the molecule `N[C@H](C(=O)O)[C@@H]1C[C@@H]1C(=O)O`, the AC50 entry is “inactive”.
With `COc1ccc(-c2nn(-c3ccccc3)cc2/C=N/NC(=O)c2ccc3c(c2)OCO3)cc1`, the AC50 result was “inactive”.
On the same count and under the same terms, next, `NC(=O)CN1CCN(c2nc(-c3ccc(F)cc3)cs2)CC1`: 2.51 µM (active).
With `O=S(=O)(c1ccccc1)N1CN2CN(C1)CN(S(=O)(=O)c1ccccc1)C2`, the activity, negative = inhibition was -14.9% [at 11.4 µM].
Turning to `N=c1nc(N2CCCCC2)cc(N)n1O`, the AC50 entry is “inactive”.
In the case of `Fc1ccc(Nc2nc(-c3ccoc3)nc3ccccc23)cc1`, the AC50 was 0.316 µM (active).
Same read-out and setting: then `CNc1nc(-c2ccoc2)nc2ccccc12`, with 0.398 µM (active); and `c1ccc(Nc2nc(-c3ccoc3)nc3ccccc23)cc1`, with 0.2 µM (active); and `c1ccc2c(Nc3ccncc3)nc(-c3ccoc3)nc2c1`, with 0.158 µM (active).
Turning to `Cc1noc(C)c1-c1nccc(NC2CC2)n1`, the AC50 is 0.1 µM (active).
On the same count and under the same terms, next, `C=CCn1c(SCC)nc2sc3c(c2c1=O)CCc1ccccc1-3`: 1.78 µM (active); `Nc1ncnc2c1nc(Br)n2[C@@H]1O[C@H]2COP(=O)(O)O[C@@H]2[C@H]1O`: “inactive”.
Turning to `CC(=O)NS(=O)(=O)c1ccc(N)cc1`, the AC50 result was “inactive”.
Same read-out and setting: next, `C=CCSc1nc2ccccc2n1C(=O)/C=C/c1cc(OC)c(OC)c(OC)c1`: 7.08 µM (active).
As for `COc1ccc(-c2ccc3c(n2)CCCN3C[C@H](O)CN2CCCc3nc(C)c(C)cc32)cc1`, the activity, negative = inhibition was -2.83% [at 11.4 µM].
Regarding `CO[C@@H]1COC(=O)CC=C[C@@H](C)[C@@H]2C=C[C@@H](O)[C@@H](COC(=O)C/C=C\[C@H]1C)O2`, the activity, negative = inhibition was -5.43% [at 11.4 µM].
In the case of `CCC(=O)NC(Nc1sc2c(c1C(=O)OC)CCCC2)(C(F)(F)F)C(F)(F)F`, the AC50 result was “inactive”.
`O=C(CCOc1ccccc1)Nc1ccccc1`: the AC50 is 8.91 µM (active).
Take `Cn1nc(C(=O)NC2CCCCC2)c2ccccc2c1=O`: the AC50 was 12.6 µM (active).
Take `COc1ccc(-c2cc(-c3c(O)c(OC)c4occc4c3OC)[nH]n2)cc1OC`: the AC50 was 6.31 µM (active).
Consider `Cc1cc(NCc2ccccn2)ccc1Br`, for which the AC50 was 4.47 µM (active).
On the same count and under the same terms, next, `CSC(=NC#N)N1CCN(c2ccc(Cl)cc2)CC1`: 4.47 µM (active); `CN(C)c1ccc(-c2nc(-n3ccnc3)c3ccccc3n2)cc1`: 0.316 µM (active); `Brc1[nH]nc2ccccc12`: 1.58 µM (active).
As to `COC(=O)c1ccccc1N/C=C1\CCc2c(c(C)nn2-c2ccccn2)C1=O`, the AC50 was 6.31 µM (active).
With `N[C@@H](CO)C(=O)NNCc1ccc(O)c(O)c1O`, the AC50 entry was “inactive”.
Turning to `Cc1cnc(CNc2ccnc(-c3cccc(NS(C)(=O)=O)c3)n2)cn1`, the AC50 is 20 µM (active).
Same read-out and setting: next, `CSc1ccc(CNc2ccc(C)c(C)c2)cc1`: 0.891 µM (active); `FC(F)(F)c1cnc(N2CCC(=NOCc3ccc(Cl)cc3)CC2)c(Cl)c1`: “inactive”; `CN(C)CCO[C@@H](c1ccc(Cl)cc1)c1ccccn1`: “inactive”.
The same measure, in the same setting: then `CCOC(=O)CSc1nnc(Cc2cc(=O)[nH]c(=O)[nH]2)n1-c1cccc(OC)c1`, with “inactive”; and `CCCOc1cc(N)ccc1C(=O)OCCN(CC)CC`, with 12.6 µM (active).

As a reminder, the AC50 is the concentration at which the activity in the assay is half-maximal.
